Pf growth 48h – P. falciparum growth inhibition at 48 hours (one generation); Potency, µM (top dose mostly 28.7 µM), for the others: top-dose activity change, negative = inhibition, most hits filed as inhibitors; AID 504832; 310,000 tested, 5.9% active; P. falciparum luciferase growth in erythrocytes, 48 h; also: potency is read from the fitted curve at half-maximal effect; % is scaled to controls: 0 for no effect and ±100 for the full control effect
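Here the parasites carry a stable luciferase gene and grow inside erythrocytes in Albumax-based RPMI medium with compound for one erythrocytic cycle. Activity is scored as loss of luminescent signal.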
HCV inhibitor – inhibitors of hepatitis C virus infection | Huh7.5.1 HCVcc-Cre infection, luciferase reporter, 44 h | Potency, µM (doses to about 41.8 µM), for the others: top-dose activity change, negative = inhibition, most hits filed as inhibitors | 340,000 tested, 3.4% active; also: potency is read from the fitted curve at half-maximal effect; % is scaled to controls: 0 for no effect and ±100 for the full control effect
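HCVcc-Cre virus at an moi near 0.5 was added right after compound to cells cultured 4 h from seeding (1,000 cells/well). Luciferase activity was determined 44 h later, 15 min after substrate addition at RT.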
Pf growth 96h – P. falciparum growth inhibition at 96 hour, primary screen for plastid delayed-death inhibitors. P. falciparum luciferase reporter growth, 96 h. Potency, µM (doses to about 28.7 µM), without a hit: top-dose activity change, negative = inhibition, actives largely listed as inhibitors. 320,000 tested, 6.9% active. AID 504834; also: potency is read from the fitted curve at half-maximal effect; % is scaled to controls: 0 for no effect and ±100 for the full control effect
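P. falciparum expressing integrated firefly luciferase grown in erythrocytes (2% hematocrit, 0.05% parasitemia final) with compounds for 96 hours at 37 C, 5% CO2. Growth inhibition read as loss of luminescence after adding luciferase detection reagent.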
HCMV inh – blocks human cytomegalovirus replication; HFF cells, HCMV-luciferase reporter, 72 h; stronger effect = lower value; AID 1259415; activity change, negative = inhibition, % at 57.5 µM; 410,000 tested, 4.5% active; in the data active = activity change below about -60%; inconclusive = no clear call, values can overlap the other calls; inactive = above about -39%; also: % is scaled to controls: 0 for no effect and ±100 for the full control effect
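Luciferase read-out from HCMV-luciferase-infected HFFs (MOI 1 PFU/cell) 72 h post infection at 37C; compounds added after 16 h cell attachment; activity normalized between buffer-only basal and Salinomycin (10uM) inhibitor controls.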
Shiga toxin inh – blocks Shiga toxin action in Vero cells. Vero cells, Shiga toxin protein synthesis inhibition reporter. AID 2315. inhibition, % at 38.7 µM. 290,000 tested, 9.2% active; in the data active = inhibition mostly above about 28%, no sharp cut-off; inactive = mostly below about 43%; also: 0% is about no effect
Cycloheximide cs – counter-screen for Shiga toxin inhibitors: cycloheximide protein synthesis inhibition; cell reporter, cycloheximide protein synthesis inhibition counterscreen; max response, %; 300,000 tested, 12% active; AID 2314; in the data active = max response mostly above about 13%, no sharp cut-off; inactive = mostly below about 14%; also: read at 38.3 µM for the half of the compounds with a filed dose; 0% is about no effect
The depositor's hits bear a star. The list is not random: actives were taken first. Their share in the collection is about 21%. Unless noted, calls follow the shape of the dose curve; as a rule, active = well fitted inhibition curve with a large enough effect; inconclusive = small, poorly fitted or top-dose-only effect, or another doubt; inactive = no such curve, though single readings can be large or run the other way.

For O=C(C1=C(O)C(=O)N(c2nc3ccc(Cl)cc3s2)C1c1ccco1)c1ccco1 (centres undefined) the results were Pf growth 48h inconclusive, HCV inhibitor -3%, Pf growth 96h -11% and HCMV inh -7.
Screening CCOC(=O)c1c(NC(=O)CSc2nc3ccccc3c(=O)n2-c2ccc(F)cc2)sc(C(C)=O)c1C returned Pf growth 48h 4.1µM*, HCV inhibitor 3%, Pf growth 96h 3.3µM*, HCMV inh 53, Shiga toxin inh -7 and Cycloheximide cs -2.
Screening Cc1ccc(-c2cc(C(=O)N/N=C/c3ccoc3)c3ccccc3n2)cc1 returned Pf growth 48h -1%, HCV inhibitor -9%, Pf growth 96h 9.3µM*, HCMV inh 3, Shiga toxin inh -4 and Cycloheximide cs 19.
`Cc1cnc(NC(=O)CSc2ccc(Cl)cc2)s1` gave Pf growth 48h -15%, HCV inhibitor 8%, Pf growth 96h 31%, HCMV inh 5, Shiga toxin inh 2 and Cycloheximide cs -3.
Screening Nc1nc2c(F)cccc2s1 returned Pf growth 48h 15%, HCV inhibitor 6%, Pf growth 96h 0%, HCMV inh -19, Shiga toxin inh -12 and Cycloheximide cs 10.
`C/C(=C\c1ccccc1)C(=O)NCCc1ccccc1` gave Pf growth 48h 106%, HCV inhibitor 8%, Pf growth 96h 7%, HCMV inh 26, Shiga toxin inh 66* and Cycloheximide cs 31*.
Cc1cc(NC(=O)CCC(=O)N(c2ccccc2)C(C(=O)NC2CCCC2)c2ccccc2)no1 (centres undefined) was read as Pf growth 48h 15µM*, HCV inhibitor -6%, Pf growth 96h 8.3µM*, HCMV inh -3, Shiga toxin inh -4 and Cycloheximide cs -2.
For Cc1cccc(C(=O)Nc2cccc(C(=O)OCc3cc(=O)n4nc(C(C)C)sc4n3)c2)c1 the results were HCMV inh 21.
For CCc1cc(C(=O)N2CCN(S(=O)(=O)c3ccc(Cl)cc3)CC2)sc1C the results were Pf growth 48h 9.3µM*, HCV inhibitor inconclusive, Pf growth 96h 9.3µM* and HCMV inh -12.
`O=C(COC(=O)c1ccc(O)cc1)NCC1COc2ccccc2O1` (centres undefined) gave Pf growth 48h -11%, HCV inhibitor -4%, Pf growth 96h inconclusive and HCMV inh 29.
For CC1CCC(N(C)C(=O)CN2C(=O)NC(c3ccccc3)(c3ccccc3)C2=O)CC1 (centres undefined) the results were HCMV inh -16.
`CCN(CC)C(=S)SCC(=O)c1ccc(F)cc1` gave Pf growth 48h 162%, HCV inhibitor -19%, Pf growth 96h 106%, HCMV inh 171, Shiga toxin inh 60* and Cycloheximide cs 40*.
Screening COc1ccc(-n2c(Cc3cccn3C)nnc2SCC(=O)Nc2ccc(Cl)cc2)cc1 returned Pf growth 48h 12µM*, HCV inhibitor -12%, Pf growth 96h 15%, HCMV inh -1, Shiga toxin inh -6 and Cycloheximide cs -3.
For CCCN(CC(=O)Nc1ccccc1C)C(=O)C1CCN(c2ncnc3sc(C)c(C)c23)CC1 the results were Pf growth 48h inconclusive, HCV inhibitor inconclusive, Pf growth 96h 7.4µM* and HCMV inh -15.
O=C(NC(=O)c1csnn1)Nc1ccccc1Cl was read as Pf growth 48h 48%, HCV inhibitor 8%, Pf growth 96h 35%, HCMV inh -83*, Shiga toxin inh 22 and Cycloheximide cs 34*.
O=C(N/N=C/c1cccc([N+](=O)[O-])c1)c1cccc2cc[nH]c12 was read as Pf growth 48h 48%, HCV inhibitor 1%, Pf growth 96h -1%, HCMV inh 52, Shiga toxin inh 58* and Cycloheximide cs 29*.
Cc1cc(C)nc(SCc2nnc(SCC(=O)Nc3ccc(C)c(C)c3)n2Cc2ccco2)n1 was read as Pf growth 48h inconclusive, HCV inhibitor 25µM*, Pf growth 96h 13µM*, HCMV inh 33, Shiga toxin inh -13 and Cycloheximide cs 11.
`O=C(Cn1cccc1)N1CCc2ccccc21` gave Pf growth 48h -2%, HCV inhibitor 23%, Pf growth 96h 21%, HCMV inh 82, Shiga toxin inh 17 and Cycloheximide cs 17.
`Cc1cccc(NC(=O)C2CCCN(S(=O)(=O)c3c(C)noc3/C=C/N(C)C)C2)c1C` (centres undefined) gave HCMV inh 21.
Cc1ccc(CN2C(=O)c3ccccc3C2C(=O)NC2CCCCCC2)cc1 (centres undefined) was read as HCMV inh -20.
Screening CCOCCCNC(=O)C(c1ccc(OC)cc1)N(Cc1ccc2c(c1)OCO2)C(=O)c1ccccc1O (centres undefined) returned Pf growth 48h inconclusive, HCV inhibitor inconclusive, Pf growth 96h -40%, HCMV inh -26, Shiga toxin inh -7 and Cycloheximide cs 7.
`COc1ccccc1C(=O)NCCC(=O)NCC1CCCCC1` gave HCV inhibitor 4% and HCMV inh 2.
Cc1snnc1C(=O)NC(=S)Nc1ccccc1 was read as Pf growth 48h 88%, HCV inhibitor 12%, Pf growth 96h 6%, HCMV inh 39, Shiga toxin inh 4 and Cycloheximide cs -2.
c1ccc(-c2csc(-c3ccncc3)n2)cc1 was read as Pf growth 48h inconclusive, HCV inhibitor -25%, Pf growth 96h inconclusive, HCMV inh -28, Shiga toxin inh 55* and Cycloheximide cs 31*.
Screening Cc1ccnc(NS(=O)(=O)c2ccc(NC(=O)c3ccc([N+](=O)[O-])s3)cc2)n1 returned Pf growth 48h 4.1µM*, HCV inhibitor 4%, Pf growth 96h 12µM*, HCMV inh -96*, Shiga toxin inh 7 and Cycloheximide cs -2.
`CCc1ccccc1NC(=O)c1ccc(CN2C(=O)CCn3nc(C)cc32)cc1` gave HCMV inh -2.
Screening CCOc1ccc(/C=N/NC(=O)c2cc(-c3ccccc3)nc3ccccc23)cc1O returned Pf growth 48h 43%, HCV inhibitor -29%, Pf growth 96h 0%, HCMV inh -29, Shiga toxin inh -4 and Cycloheximide cs 9.
Screening CN1CCN([C@@H]2CS(=O)(=O)N[C@H]2COCc2ccccc2)CC1 returned HCMV inh -5.
Screening C[C@@H]1COc2cccc(NCCCN3CCOCC3)c2S(=O)(=O)N1 returned HCMV inh -5.
